Several values for one entry are separate records, joined by “and”; a condition that tells them apart may be missing. Equal values may be shown once. Results filed as inconclusive are left out. More than one record can exist for a structure, and the calls need not agree. Activity calls are given as the source filed them. Calls come from the whole dose curve; as a rule, active = well fitted curve in the direction sought with a large enough effect; inconclusive = small, poorly fitted or top-dose-only effect, or another doubt; inactive = no such curve, though single readings can be large; an effect the other way counts as inactive or inconclusive.
What was measured:
[1] = system: HEK293; test: Cytotoxic Profiling of Annotated Libraries Using Quantitative High-Throughput Screening (AID 1296008); conditions: Five cell lines viability, CellTiter-Glo ATP luminescence, 48-72 h; max response: stronger effect = lower value; note: nearly all actives have a fitted effect of over 60% in size
Summary of the method: (§1)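 Compounds were pin-transferred onto cells and incubated 48 or 72 hr at 37 degree Celsius, 95% humidity. CellTiter-Glo was added, plates sat 10 min at room temperature, then ATP-coupled luminescence was imaged as the viability read-out.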

[2] = system: HaCat; test: as above; conditions: Five cell lines viability, CellTiter-Glo ATP luminescence, 48-72 h; max response: stronger effect = lower value
Summary of the method: as §1

[3] = system: KB-3-1; test: as above; conditions: Five cell lines viability, CellTiter-Glo ATP luminescence, 48-72 h; max response: stronger effect = lower value
Summary of the method: as §1

[4] = system: MCC-13; test: qHTS assay to identify novel small-molecules to repurpose for Merkel cell carcinoma treatment (AID 1296009); conditions: MCC and control cell lines, CellTiter-Glo viability, 72 h; series mostly up to 46 µM; note: nearly all actives have a fitted effect of over 60% in size
Summary of the method: (§2)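 Cells exposed to NPC (8-point) and MIPE (11-point) compound dilutions for 72 hr at 37 degree celsius; viability read by CellTiter-Glo luminescence, normalized to no-cell and DMSO in-plate controls.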

[5] = system: MCC-26; test: as above; conditions: MCC and control cell lines, CellTiter-Glo viability, 72 h; series mostly up to 46 µM
Summary of the method: as §2

[6] = system: MKL-1; test: as above; conditions: MCC and control cell lines, CellTiter-Glo viability, 72 h; series mostly up to 46 µM
Summary of the method: as §2

[7] = system: MKL-2; test: as above; conditions: MCC and control cell lines, CellTiter-Glo viability, 72 h; series mostly up to 46 µM
Summary of the method: as §2

[8] = system: UISO; test: as above; conditions: MCC and control cell lines, CellTiter-Glo viability, 72 h; series mostly up to 46 µM
Summary of the method: as §2

[9] = system: WaGa; test: as above; conditions: MCC and control cell lines, CellTiter-Glo viability, 72 h; series mostly up to 46 µM
Summary of the method: as §2

[10] = system: C33A; test: Primary qHTS to identify gynecologic anti-cancer compounds using libraries of approved drugs and bioactive compounds (AID 1345084); conditions: Gynecologic cancer cell panel viability, ATPlite luminescence, 48 h; series mostly up to 57.5 µM; note: nearly all actives have a fitted effect of over 55% in size
Summary of the method: (§3)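 Measured: luminescence after ATPlite addition (15 min, RT). Exposure: 48 h, 37 C, 5% CO2.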

[11] = system: CAOV3; test: as above; conditions: Gynecologic cancer cell panel viability, ATPlite luminescence, 48 h; series mostly up to 57.5 µM
Summary of the method: as §3

[12] = system: CASKI; test: as above; conditions: Gynecologic cancer cell panel viability, ATPlite luminescence, 48 h; series mostly up to 57.5 µM
Summary of the method: as §3

[13] = system: Es-2; test: as above; conditions: Gynecologic cancer cell panel viability, ATPlite luminescence, 48 h; series mostly up to 57.5 µM
Summary of the method: as §3

[14] = system: HeLa; test: as above; conditions: Gynecologic cancer cell panel viability, ATPlite luminescence, 48 h; series mostly up to 57.5 µM
Summary of the method: as §3

[15] = system: Hek293T; test: as above; conditions: Gynecologic cancer cell panel viability, ATPlite luminescence, 48 h, control line for the selectivity index; series mostly up to 57.5 µM
Summary of the method: as §3

[16] = system: JEG-3; test: as above; conditions: Gynecologic cancer cell panel viability, ATPlite luminescence, 48 h; series mostly up to 57.5 µM
Summary of the method: as §3

[17] = system: NIH3T3; test: Cytotoxic Profiling of Annotated Libraries Using Quantitative High-Throughput Screening (AID 1296008); conditions: Five cell lines viability, CellTiter-Glo ATP luminescence, 48-72 h; max response: stronger effect = lower value; note: nearly all actives have a fitted effect of over 60% in size
Summary of the method: as §1

[18] = system: HACAT; test: qHTS assay to identify novel small-molecules to repurpose for Merkel cell carcinoma treatment (AID 1296009); conditions: MCC and control cell lines, CellTiter-Glo viability, 72 h; at 44.8 µM (top of the series) unless noted; note: nearly all actives have a fitted effect of over 60% in size
Summary of the method: as §2

[19] = system: NIH3T3; test: as above; conditions: MCC and control cell lines, CellTiter-Glo viability, 72 h; at 44.8 µM (top of the series) unless noted
Summary of the method: as §2

[20] = system: HEK293T; test: as above; conditions: MCC and control cell lines, CellTiter-Glo viability, 72 h; at 44.8 µM (top of the series)
Summary of the method: as §2
% is set by controls: 0 for no effect and ±100 for the full control effect; potency is the fitted concentration of half-maximal effect.

O=C(CCN1CCN(C(=O)OCc2cc(Cl)cc(Cl)c2)CC1)c1ccc2[nH]c(=O)oc2c1
active: Potency [1] 9.2 µM
inactive: max response [1] -21.4% | max response [2] -8.98% and -29.3% | max response [3] -3.38% and 0.622% | Potency [4] | Potency [5] | Potency [6] | Potency [7] | Potency [8] | Potency [9] | Potency [10] | Potency [11] | Potency [12] | Potency [13] | Potency [14] | Potency [15] | Potency [16]

CC(C)[C@H](CO)Nc1nc(Nc2ccc(C(=O)O)c(Cl)c2)c2ncn(C(C)C)c2n1
inactive: max response [1] 1.29% | max response [2] 4.58% | outcome [2] | outcome [3] | max response [17] -1.87% | outcome [17] | outcome [18] | Potency [4] | outcome [19] inactive [at 17.4 µM] | Potency [10] | Potency [11] | Potency [12] | Potency [13] | Potency [14] | Potency [15] | Potency [16]

C[C@@H](O)[C@H]1C(=O)N2C(C(=O)O)=C(S[C@@H]3CN[C@H](C(=O)N(C)C)C3)[C@H](C)[C@H]12
inactive: outcome [1] | max response [2] -2.71% | outcome [2] | max response [3] -4.18% | max response [17] -2.02% and 0.837% | outcome [18] | outcome [20] | Potency [4] | Potency [5] | Potency [6] | Potency [7] | Potency [8] | Potency [9] | Potency [10] | Potency [12] | Potency [13] | Potency [14] | Potency [15] | Potency [16]

CC[C@]1(O)C[C@@H]2CN(CCc3c([nH]c4ccccc34)[C@@](C(=O)OC)(c3cc4c(cc3OC)N(C)[C@H]3[C@@](O)(C(=O)OC)[C@H](OC(C)=O)[C@]5(CC)C=CCN6CC[C@]43[C@@H]65)C2)C1
active: Potency [1] 66.8 nM and 84.1 nM and 46.1 nM | Potency [3] 2.91 µM and 18.4 nM | Potency [17] 335 nM | Potency [4] 119 nM and 1.19 µM | Potency [6] 75 nM and 168 nM | Potency [7] 75 nM and 150 nM | Potency [8] 237 nM | Potency [9] 26.6 nM and 75 nM | Potency [10] 1580 nM | Potency [13] 1.12 µM and 708 nM and 794 nM | Potency [14] 316 nM and 1.12 µM and 631 nM | Potency [16] 631 nM
inactive: max response [2] 0.756% | outcome [2] | outcome [18]

CCOc1ccc(Nc2nc(-c3c(C)nc4ccccn34)cs2)cc1
active: Potency [1] 0.0461 µM | Potency [3] 33.2 nM and 32.6 nM | Potency [17] 5.3 nM and 73.1 nM | Potency [4] 37.2 nM | Potency [5] 52.6 nM | Potency [10] 355 nM | Potency [13] 316 nM | Potency [14] 178 nM
inactive: max response [2] 3.42% | outcome [2] | outcome [18]

O=C(O)c1cc(-c2ccccc2)nc2ccccc12
inactive: max response [1] -6.89% | outcome [1] | max response [2] -15.6% | outcome [2] | max response [3] -3.95% and -19% and 4.62% | max response [17] 0.25% and -0.385% | outcome [17] | outcome [18] | outcome [20] | Potency [4] | Potency [5] | Potency [6] | Potency [7] | outcome [19] | Potency [8] | Potency [9] | Potency [10] | Potency [11] | Potency [12] | Potency [13] | Potency [15] | Potency [16]
50.1 µM (active) and inactive: Potency [14]

CCOC(=O)O[C@]1(C(=O)OCCl)CC[C@@H]2[C@H]3CCC4=CC(=O)C=C[C@]4(C)[C@@H]3[C@@H](O)C[C@@]21C
inactive: outcome [1] | outcome [2] | outcome [3] | outcome [17] | outcome [18] | outcome [20] | Potency [4] | Potency [5] | Potency [6] | Potency [7] | outcome [19] | Potency [8] | Potency [9]

CC(C)(C)c1cc(C(=O)O)c(NC(=O)Nc2ccc3[nH]ncc3c2)s1
inactive: max response [1] -1.74% and 1.5% | max response [2] -3.43% | outcome [2] | max response [3] -9% | outcome [3] | max response [17] -6.15% | outcome [17] | outcome [18] | Potency [4] | Potency [5] | Potency [6] | Potency [7] | outcome [19] | Potency [8] | Potency [9] | Potency [10] | Potency [13] | Potency [14] | Potency [15] | Potency [16]

NC(N)=Nc1nc(CSCC/C(N)=N/S(N)(=O)=O)cs1
inactive: outcome [1] | outcome [2] | max response [3] 30.2% | outcome [17] | outcome [18] | outcome [20] | Potency [4] | Potency [5] | Potency [6] | Potency [7] | outcome [19] | Potency [8] | Potency [9] | Potency [10] | Potency [11] | Potency [12] | Potency [13] | Potency [14] | Potency [15] | Potency [16]

CNC(=O)c1ccc2cc(C3(O)CCn4cncc43)ccc2c1 (stereo not drawn)
inactive: max response [1] -5.04% and 1.96% | max response [2] 0.87% | outcome [2] | max response [3] -2.71% | outcome [3] | max response [17] 3.68% and 1.07% | outcome [18] | Potency [4] | Potency [5] | Potency [6] | Potency [7] | Potency [8] | Potency [9] | Potency [10] | Potency [12] | Potency [13] | Potency [14] | Potency [15] | Potency [16]

CN(C)CCC(c1ccccc1)c1ccccn1 (stereo not drawn)
inactive: max response [1] -3.33% | outcome [1] | outcome [2] | max response [3] -8.17% and 1.69% | max response [17] -1.68% | outcome [17] | outcome [18] | outcome [20] | Potency [4] | Potency [6] | Potency [7] | outcome [19] | Potency [8] | Potency [9] | Potency [10] | Potency [12] | Potency [13] | Potency [14] | Potency [15] | Potency [16]
